High-throughput results deposited in PubChem BioAssay by The Scripps Research Institute Molecular Screening Center.
FBW7 act = FBW7 E3 ligase activators, primary screen, biochemical, AlphaScreen, human; 650,000 tested, 0.13% active; F-box/WD repeat-containing protein 7 (Homo sapiens), Q969H0; normalized activity (activation), % at 26.1 µM; AlphaScreen FBW7–phospho-cyclin E peptide binding, activator screen; in the data active = normalized activity above about 1.9%;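 also: purified mutant Fbw7 with reduced substrate affinity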
GPR151 activ = activators of human GPR151, primary screen, cell-based, PathHunter beta-arrestin, luminescence. G-protein coupled receptor 151 (Homo sapiens), Q8TDV0. PathHunter beta-arrestin GPR151 cells. activation, % at 11.2 µM. 650,000 tested, 1% active. AID 1508602, 2020; in the data active = activation above about 4.9%
Target sequence (Q8TDV0 whole entry, looked up): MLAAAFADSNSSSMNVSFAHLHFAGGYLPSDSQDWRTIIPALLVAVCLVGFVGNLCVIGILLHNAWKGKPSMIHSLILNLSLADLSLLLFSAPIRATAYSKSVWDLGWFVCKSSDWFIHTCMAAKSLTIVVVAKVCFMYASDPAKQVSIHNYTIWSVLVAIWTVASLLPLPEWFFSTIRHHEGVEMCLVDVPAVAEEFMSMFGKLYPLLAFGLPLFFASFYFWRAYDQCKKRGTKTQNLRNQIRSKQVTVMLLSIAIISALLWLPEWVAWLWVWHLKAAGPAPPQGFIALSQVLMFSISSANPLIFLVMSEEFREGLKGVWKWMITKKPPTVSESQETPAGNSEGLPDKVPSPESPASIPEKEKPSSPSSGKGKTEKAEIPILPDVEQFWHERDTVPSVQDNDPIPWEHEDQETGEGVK
MITF primary = MITF inhibitors, primary screen, biochemical, AlphaScreen, human | 650,000 tested, 0.91% active | Microphthalmia-associated transcription factor (Homo sapiens), O75030 | inhibition, % at 2.6 µM | AlphaScreen MITF homodimerization, bead proximity signal; in the data active = inhibition above about 50%
TEAD-YAP inh = TEAD-YAP interaction inhibition, primary screen, TEAD-YAP interaction inhibitor project, luminescence, HEK-TIYL cells. AID 1259422, 2018. inhibition, % at 9.12 µM. TEAD-Gal4/YAP UAS-luciferase luminescence. 640,000 tested, 1.4% active; in the data active = inhibition above about 32%
Hits are given with their value; . = inactive. In the library only some 3.4% were active in any assay of this set; here they are far more common.

SMILES	FBW7 act	GPR151 activ	MITF primary	TEAD-YAP inh
Cc1cc(C)cc(NC(=O)CSc2nnc(-c3ccccc3)o2)c1	.	.	.	.
O=C(O)C1C2CC=CC2c2cc(Cl)cc3c2N1CC1CC=CC31 (configuration not stated)	2.7	.	.	.
Cc1ccc(C(C)(C)C)c(OCCCn2ccnc2)c1	.	.	.	.
CCc1cccc2c(/C=N/NC(=O)c3n[nH]c(=O)c4ccccc34)c[nH]c12	.	.	.	47
CC[C@H](C)[C@@H]1NC(=O)[C@@H]2C[C@H](NC(=O)Nc3ccccc3F)CN2C1=O	.	.	.	.
COc1ccccc1/C=C1\N=C(c2ccccc2[N+](=O)[O-])OC1=O	.	.	.	.
Nc1nc(Nc2ccc(N3CCOCC3)cc2)cc(Nc2cnccn2)n1	.	.	.	61.0
CC1=C(C(=O)OCCOc2ccccc2)C(c2cccc(Cl)c2Cl)C2=C(CC(c3ccc(Cl)cc3)CC2=O)N1 (configuration not stated)	.	.	.	.
COc1cccc(NC(=O)CSc2nc3nc(C)c(Cc4ccccc4Cl)c(C)n3n2)c1	.	.	.	.
COc1cc(Nc2cc(N3CCN(C(=O)c4ccco4)CC3)c3noc4c3c2C(=O)c2ccccc2-4)cc(OC)c1OC	.	.	.	40
CCOc1cc2c(cc1OCC)C(c1ccc(OC)c(O)c1)NCC2 (configuration not stated)	.	.	.	.
COc1ccc(N2CCN(c3ncnc4sc(C(=O)Nc5cc(OC)ccc5OC)c(C)c34)CC2)cc1	.	.	.	.
COc1ccc(-c2cnn3c(NCCc4ccccn4)ccnc23)c(OC)c1	.	.	.	.
O=C(O)CCC(=O)N1N=C(c2ccccc2)CC1c1ccccc1 (configuration not stated)	1.9	.	.	.
O=C(CCl)NCc1ccc2[nH]c3c(c2c1)CCCC3	.	.	.	34
CCOc1ccc2ccccc2c1/C=C1/SC(=O)N(CC(=O)OC)C1=O	.	.	.	42
Cc1ccc(NC(=O)Cn2cnc3c(cnn3-c3cccc(C)c3C)c2=O)cc1Cl	.	.	.	.
CN(C)S(=O)(=O)c1ccc(Cl)c(C(=O)OCC(=O)Nc2ccc3ccccc3c2)c1	.	.	.	.
CN1CCc2c(sc(NC(=O)c3ccc(C(C)(C)C)cc3)c2C(N)=O)C1	.	.	.	.
COc1cc(C(=O)N/N=C/c2cccc(Br)c2)cc(OC)c1OC	.	.	.	60
Nc1ccc(-c2nc3ccc(C(=O)O)cc3s2)cc1	.	.	.	75
O=C(CCl)Nc1ccc(Cl)c(C(F)(F)F)c1	.	.	.	39.5
C=CCN1/C(=C/c2cccc[n+]2C)Sc2ccccc21	.	.	.	77
CC(C)n1cnc2c(Nc3ccc(N4CCOCC4)cc3)nc(Nc3nc4ccccc4n3C)nc21	.	.	.	33
c1ccc(Nc2nc(NC3CC3)c3ncn(-c4ccccc4)c3n2)cc1	.	.	.	47
SMILES	FBW7 act	GPR151 activ	MITF primary	TEAD-YAP inh
COc1ccc(-c2nc(C(N)=O)c3[nH]c(=O)n(-c4ccc(F)cc4)c3n2)cc1OC	.	.	.	.
CC(=O)n1c2c(c3ccccc31)CCCC2	.	.	.	.
COc1ccccc1NC(=O)C1CC=CCC1(C)C(=O)O (configuration not stated)	.	.	.	.
O=C(NCC1COc2ccccc2O1)c1cnc(N2CCN(c3ncccn3)CC2)c2ccccc12 (configuration not stated)	.	.	.	.
N=C1/C(=C\c2ccc([N+](=O)[O-])o2)C(=O)N=C2SC(N3CCCCC3)=NN12	.	.	67	.
OCCNc1nc(N2CCN(c3ccccn3)CC2)nc2c1ncn2-c1ccccc1	.	.	.	42.5
COC(=O)CNC(=O)c1ncccc1Oc1nc(OC)cc(OC)n1	.	.	.	.
Nc1ccc2oc(-c3ccc(O)cc3)nc2c1	.	.	.	89
CC(C)(C)c1ccc(/C=N/NC(=O)C2COc3ccccc3O2)cc1 (configuration not stated)	.	.	.	35
COc1cccc2c1OC1(CCC(C)CC1)N1N=C(c3ccc(C)o3)CC21 (configuration not stated)	.	.	.	32.9
C=CCOc1c(Cl)cc(/C=c2\sc3n(c2=O)C(c2ccc(OCC)cc2)C(C(=O)OCC)=C(C)N=3)cc1Cl (configuration not stated)	.	.	.	.
COc1ccc(-c2c(Nc3ccc(F)c(Cl)c3)c(=O)c2=O)cc1	.	.	72	.
O=C(c1ccccc1F)N1CCC(O)(c2cccnc2)CC1	.	.	.	.
Cn1c(COc2ccc3c(c2)OCO3)nnc1SCc1ccccc1	.	.	.	.
COc1cc(Nc2cc(Nc3cccc(N(C)C)c3)ncn2)cc(OC)c1OC	.	.	.	40
O=C1c2ccccc2C(=O)C1(Nc1ccc(OCc2ccccc2Cl)cc1)c1ccccc1	.	.	.	32
COc1cc(/C=N/NC(=O)c2c(C)nc3ccc(Cl)cn23)cc(OC)c1OC	16	.	.	.
COC(=O)c1cccc2c1NC(c1ccc(C(=O)O)cc1)C1CC=CC21 (configuration not stated)	.	.	68	.
CCNC(=O)/C(C#N)=C/c1c(Oc2cccc(C)c2C)nc2c(C)cccn2c1=O	.	.	.	35.3
NC(=O)C1CCN(CC(=O)Nc2c3c(nc4ccccc24)CCC3)CC1	.	.	.	.
CNC(=O)c1ccccc1Nc1cc(NC(=O)Cc2ccccc2OC)ncc1C(F)(F)F	.	.	.	82.6
Cc1ccc(C)c(NC(=O)CSc2nnc(N)s2)c1	.	.	.	.
CC1=NOC(=O)/C1=C\c1cc(Br)c(O)c(Br)c1	.	.	68	.
O=c1cc2oc3cc(O)c(O)cc3c(-c3ccccn3)c-2cc1O	.	.	86	.
CCCNC(=O)c1ccc2nc(-c3ccc(C(=O)NC4CC4)cc3)sc2c1	.	.	.	.
SMILES	FBW7 act	GPR151 activ	MITF primary	TEAD-YAP inh
Cc1ccnc(NC(=O)CSc2nnc3c4ccccc4n(C(C)C)c3n2)c1	.	.	.	.
CCOC(=O)c1ccccc1NC(=O)C(C)N(c1ccc(OCC)cc1)S(C)(=O)=O (configuration not stated)	.	.	.	57.0
Cc1c(C(=O)OCc2ccccc2)[nH]c2c1C(=O)CC(c1ccco1)C2 (configuration not stated)	.	.	.	57
CCC(C)NC(=O)CCc1c(C)nc2cc(-c3cccc(F)c3)nn2c1C (configuration not stated)	.	.	.	.
CCC(NS(=O)(=O)c1cc2c(cc1C)NC(=O)CO2)c1cccs1 (configuration not stated)	.	.	.	.
COc1ccccc1C(=O)NNC(=O)C(=O)Nc1ccccc1C	.	.	.	.
Cc1nc(C(C)N(C)C(=O)Cn2nnnc2CN(C)C(C)C)c(C)s1 (configuration not stated)	.	.	.	.
CCOc1ccc2[nH]c(=O)c(CN(CCOC)C(=O)c3ccc(C)cc3)cc2c1	.	.	.	.
CCOC(=O)c1ccc(NC(=O)c2sc(NC(=O)c3ccc(OC)cc3)c(C(=O)OCC)c2C)cc1	.	.	.	.
CC(=O)Nc1ccc(Nc2nc(Nc3cnccn3)nc3c2ncn3C(C)C)cc1	.	.	.	40.9
CC(C)Oc1cccc(NC(=O)c2ccccc2S(C)(=O)=O)c1	.	.	.	.
CC1=C(C(=O)OCCc2ccccc2)C(c2ccc(Cl)cc2Cl)C2=C(CC(C)(C)CC2=O)N1 (configuration not stated)	2.1	.	.	.
NC(=O)c1ccsc1NC(=O)/C=C/c1cccs1	.	.	.	64
